# Shn3 inh set2: reduction of Shn3 3'UTR firefly luciferase signal, primary screen, Schnurri-3 inhibitor project, cell-based, Clone20 osteoblasts, set 2 | Clone20 osteoblast Shn3 3'UTR firefly luciferase, 24 h | inhibition, % at 12.5 µM | 360,000 tested, 0.52% active | AID 588674, 2011;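 active = mean inhibition of at least 75% with every replicate also reaching 75%; inconclusive = mean inhibition at least 75% but some replicate below; inactive = mean inhibition below 75%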;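 note: 0% = median of neutral control wells and 100% = pilot-screen positive control compound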
# TRPM1 prom inh: inhibitors of MITF-dependent TRPM1 promoter reporter, primary screen, cell-based, SK-MEL-5, single point, luciferase; inhibition, % at 12.5 µM; 330,000 tested, 0.83% active; SK-MEL-5 TRPM1 promoter luciferase, 24 h; AID 488899, 2010;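 active = mean inhibition across replicates of 60% or more, whatever share of single replicates reaches that level; inconclusive = some that reach 60%, reason not given; inactive = mean inhibition across replicates below 60%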
# LMP1 NFkB inh: EBV LMP1-driven NF-kappaB luciferase reporter inhibitors, primary screen, cell-based, luminescence, single point. AID 504558, 2011. 350,000 tested, 0.69% active. inhibition, % at 12.5 µM. LMP1-induced NF-kappaB luciferase reporter cells; in the data active = inhibition above about 41%; inconclusive = no clear call, values can overlap the other calls;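 note: 0% = neutral control wells and 100% = reference inhibitor control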
# aSyn UTR inh: MLPCN primary screen, SNCA 5' untranslated region. alpha-synuclein 5'UTR reporter, inhibitor activity. inhibition, % (tested at 7.5 µM). 300,000 tested, 0.82% active. AID 1813, 2009; in the data active = inhibition above about 60%; inconclusive = no clear call, values can overlap the other calls;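 note: H4 neuroglioblastoma cells stably carrying SNCA 5'UTR luciferase fusion; 0% = DMSO wells and 100% = positive control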
# PAX8 reporter: inhibitors of PAX8-driven TPO luciferase reporter, primary screen, RMG-I cells, single concentration; SteadyGlo, 24 h; inhibition, % at 12.6 µM; 360,000 tested, 1.2% active; AID 652154, 2013;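 active = mean replicate inhibition at least 60% with every replicate also reaching 60%; inconclusive = only one of the two criteria is met; inactive = mean below 60% and not all replicates reaching 60%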;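 note: luciferase light reporting Pax8 driven TPO promoter activity; plate controls were median of neutral control wells for no effect and mitoxantrone controls for full effect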
# Numbers without * were called inactive; ? = inconclusive; . = no result given. The list is not random: actives were taken first. Their share in the collection is about 2.1%.
SMILES,Shn3 inh set2,TRPM1 prom inh,LMP1 NFkB inh,aSyn UTR inh,PAX8 reporter
O=C(c1ccoc1)N1CCN(c2cc(-c3cccc(F)c3)nc3cc(-c4cccc(Cl)c4)nn23)CC1,91*,.,8,.,24
CCc1cc2c(=O)[nH]c(COC)nc2s1,-3,20,6,15,43
CN(C)CCCN(C(=O)/C=C/c1cccs1)c1nc2ccc(F)cc2s1,-27,4,-9,-14,26
CC(=O)Nc1ccc(SCc2c(C)noc2C)cc1,-1,-13,0,-10,-2
Cc1ccc(N2C(=O)c3cccc4c(N5CCN(C)CC5)ccc(c34)C2=O)c2cccnc12,.,.,.,-23,.
CCOc1ccccc1NC(=O)c1ccc(C(=O)Nc2ccccc2OCC)nc1,23,6,-16,19,40
O=[N+]([O-])c1cc(Cl)cc(/C=N\Nc2ccccn2)c1O,89*,58,31,90*,.
O=C(NN1C(=O)C2C3C=CC(C4CC34)C2C1=O)c1cccc(Cl)c1 (stereo not drawn),6,-2,71*,1,6
O=C(Nc1ccc(F)cc1)N[C@H]1CC[C@@H](CCNC(=O)c2cc(Cl)cc(Cl)c2)O[C@@H]1CO,.,.,.,.,11
Cc1cccc(C(=O)NNC(=O)c2csc(N3CCOCC3)n2)c1C,9,0,-3,1,-10
Cc1ccc(S(=O)(=O)Nc2ccc3c(c2)C(=O)N([C@H](C)CO)C[C@@H](C)[C@H](CN(C)Cc2ccc(Cl)c(Cl)c2)OCCCC[C@H](C)O3)cc1,.,.,.,.,96*
C[C@@H]1CN([C@@H](C)CO)S(=O)(=O)c2ccc(C#Cc3ccc(F)cc3)cc2O[C@H]1CN(C)C(=O)NC1CCCCC1,.,.,.,.,99*
Cc1cc(O)c(C)c(O)c1/C=N/NC(=O)c1cccnc1,30,17,-1,69*,44
COc1ccc(OC)c(N(CCN2C(=O)c3ccccc3C2=O)C(=O)CCl)c1,31,.,2,.,104*
COc1ccc(-c2csc(NC(=O)C3CCN(c4ncnc5sc(C)c(C)c45)CC3)n2)cc1OC,96*,86*,15,23,26
Cc1cccc(OCc2nc3ccccc3n2C)c1,-108,-77,-26,-140,-134
CC1CC(C)C[N+](=C2C=C(N3CCCC3)CC(C)(C)C2)C1 (stereo not drawn),89*,70*,42*,-14,75*
COCCCn1c(-c2ccc(S(=O)(=O)N3CCOCC3)cc2)csc1=Nc1ccccc1,91*,29,28,15,-2
CN(C)c1ccc(S(=O)(=O)N2CCCCC2)cc1NC(=O)CCNC(=O)c1ccc(Cl)cc1,7,1,2,.,-16
CC(C)CC#Cc1ccc2c(c1)O[C@@H](CN(C)Cc1ccccn1)[C@H](C)CN([C@H](C)CO)S2(=O)=O,.,.,.,.,72*
COc1cc(Cn2nnc3ccccc32)ccc1O,-34,.,0,7,18
Oc1c(C(c2ccccn2)N2CCCCC2)cc(Cl)c2cccnc12 (stereo not drawn),20,25,-1,-15,77*
COc1cc(OC)nc(-n2ncc(Br)c(Br)c2=O)n1,97*,93*,65*,.,108*
COC(=O)c1ccc2nc(-c3ccc4c(c3)OCO4)cn2c1,42,17,48*,95*,21
CCCCN(C)CC(O)Cn1cc(/C=C/C(=O)c2cccs2)c2ccccc21 (stereo not drawn),-15,90*,-20,-59,.
O=C(CN1C(=O)c2ccccc2S1(=O)=O)N1CCN(c2ccccc2F)CC1,-8,-1,-3,14,.
Cc1ccccc1Cn1c(=O)n(-c2ccccc2)c(=O)c2ccc(C(=O)NCc3ccco3)cc21,18,-1,-14,28,-15
O=C(O)CSc1cc(NS(=O)(=O)c2ccc(Cl)cc2)c2ccccc2c1O,10,36,9,21,23
O=C(Cc1ccc(-c2ccccc2)cc1)NCc1ccccc1,-5,16,3,104*,56
